Compound activity (PubChem BioAssay)
Hits are enriched below; roughly 22% of the tested compounds scored in any of these assays.
CYP2C19 inh – blockers of cytochrome P450 2C19 activity – biochemical, luminescence, ADME assay, primary screen; P33261; CYP2C19 Supersomes, luciferin-H EGE luminescence, 30 min; inhibition, % at 5 µM; 21% of 96,000 active;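 active = CYP2C19 inhibition above a set limit at 5 µM in the primary screen, cut at about 50% in these data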;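 also: plate controls were negative control wells for no effect and 2.5 mM tranylcypromine positive control for full effect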
Target sequence (P33261 whole entry, looked up): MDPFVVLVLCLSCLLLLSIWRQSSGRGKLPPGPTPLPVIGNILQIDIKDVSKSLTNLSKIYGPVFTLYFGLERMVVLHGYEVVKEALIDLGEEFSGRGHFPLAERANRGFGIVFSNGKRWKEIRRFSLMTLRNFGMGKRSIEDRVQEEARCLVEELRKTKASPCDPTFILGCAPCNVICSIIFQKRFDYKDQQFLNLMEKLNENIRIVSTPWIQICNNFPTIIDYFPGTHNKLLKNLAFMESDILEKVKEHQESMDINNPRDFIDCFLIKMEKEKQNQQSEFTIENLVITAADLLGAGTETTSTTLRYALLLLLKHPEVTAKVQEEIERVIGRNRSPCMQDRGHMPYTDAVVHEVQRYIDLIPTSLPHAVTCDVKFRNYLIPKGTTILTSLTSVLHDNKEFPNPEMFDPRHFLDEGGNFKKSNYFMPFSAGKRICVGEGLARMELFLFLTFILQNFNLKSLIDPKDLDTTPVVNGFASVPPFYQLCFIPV
E-sel TNF inh – E-selectin induction blockers in HUVEC – imaging, immunofluorescence, high content, primary screen | HUVEC TNFa-induced E-selectin immunofluorescence | inhibition, % at 2 µM | 0.71% of 120,000 active;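 active = inhibition above the batch mean plus 3 SD, and confirmed as a hit on visual image review, cut at about 43% in these data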;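 also: 0% = TNF-stimulated DMSO wells and 100% = unstimulated control wells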
CYP2C19 activ – human CYP2C19 activators, primary screen, biochemical, luminescence. AID 1025, 2008. Cytochrome P450 2C19 (Homo sapiens), P33261. 96,000 tested, under 10 active. activation factor at 5 µM. recombinant CYP2C19, luciferin-H EGE luminescence; stronger effect = higher value; 0 = fully inhibited enzyme, 1 = untreated enzyme;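 active = activation factor of at least 2 at 5 µM in the primary screen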;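 also: 0 = wells with 2.5 mM tranylcypromine and 1 = vehicle-only wells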
CYP2C9 activ – human CYP2C9 activators, primary screen, biochemical, luminescence. 1.4% of 96,000 active. activation factor at 5 µM. recombinant CYP2C9, luciferin-H conversion; stronger effect = higher value; factor 1 = untreated enzyme, 0 = blocked. Cytochrome P450 2C9 (Homo sapiens), P11712;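 active = activation factor of 2 or more for CYP2C9 at a 5 µM dose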;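 also: 0 = sulfaphenazole-blocked wells and 1 = vehicle-only wells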
cytoskel mod – modifiers of F-actin cytoskeleton organization, primary screen, imaging, HUVEC, phalloidin staining, high-content imaging | AID 836, 2007 | 0.18% of 91,000 active | inhibition, % at 2 µM | HUVEC TNFa F-actin phalloidin imaging;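 active = inhibition above the batch mean plus 3 SD and confirmed as a hit by visual image inspection, cut at about 30% in these data, passing the limit was not always enough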
CYP2C9 inhib – blockers of cytochrome P450 2C9 activity – biochemical, luminescence, ADME assay, primary screen. P11712. CYP2C9 Supersomes, luciferin-H conversion. inhibition, % at 5 µM. 20% of 96,000 active. AID 777, 2007;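 active = blocking of liver enzyme CYP2C9 beyond about 50% at 5 µM, limit read from the data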
* hit, by the source's call; . = not tested or not shown.

SMILES | CYP2C19 inh | E-sel TNF inh | CYP2C19 activ | CYP2C9 activ | cytoskel mod | CYP2C9 inhib
CCc1ccccc1N(C(=O)Cn1nnc2ccccc21)C(C(=O)NCCOC)c1ccco1 (stereo not drawn) | 61* | -12 | 0.4 | 0.4 | 8 | 56*
CC(C)c1ccc(N(CC(=O)NCCSC(C)(C)C)S(C)(=O)=O)cc1 | 61* | -9 | 0.4 | 0.6 | -11 | 38
COc1ccc(-n2ncc3c(Nc4cccc(C)c4)ncnc32)cc1 | 15 | -17 | 0.9 | 1 | . | 0
O=C(NCCc1ccc2c(c1)OCCO2)c1ccccc1F | . | -18 | . | . | . | .
Cc1ccc(Cc2nc(-c3ccccn3)no2)cc1 | 28 | -1 | 0.7 | 0.8 | -9 | 22
CC(O)c1ccc(-n2cnnn2)cc1 (stereo not drawn) | . | 9 | . | . | . | .
COC(=O)C(C(=O)OC)C(C(=O)OC)C(C(=O)OC)C(=O)OC | . | -1 | . | . | 12 | .
CCc1ccc(NC(=O)CSc2nnc(-c3ccccn3)n2C)cc1 | 67* | . | 0.3 | 0.3 | 47 | 72*
CN(C)C(CNS(=O)(=O)c1ccc(Cl)cc1)c1cccnc1 (stereo not drawn) | 52* | . | 0.5 | 0.8 | 1 | 16
O=C(Nc1cccc(Cl)c1)OCc1cncs1 | 99* | -8 | 0 | 0.1 | -5 | 87*
c1ccc(Cc2nc(-c3ccccn3)no2)cc1 | 33 | -6 | 0.7 | 0.8 | -2 | 15
CC(=O)c1cccc(NC(=O)c2ccc(Br)o2)c1 | 47 | -24 | 0.5 | 0.7 | . | 28
COc1ccc(Cl)cc1NC(=S)NCc1ccco1 | 71* | 100* | 0.3 | 2* | 7 | -100
O=C(O)CCN1C(=O)/C(=C\c2ccncc2)SC1=S | . | -37 | . | . | . | .
COC(=O)c1c(-c2ccccc2)csc1NC(=O)CSc1ncnc2sc(C)c(C)c12 | 16 | -41 | 0.8 | 0.3 | -22 | 71*
CCOc1c(S(=O)(=O)N2CCCC2)ccc(Cl)c1Cl | 93* | 1 | 0.1 | 1.5 | 8 | -49
Cc1[nH]nc(N2CCCCCC2)c1[N+](=O)[O-] | 48 | 8 | 0.5 | 0.8 | 12 | 22
Cc1ccccc1-c1cc(C(=O)Nc2sc(C(=O)OC(C)C)c(C)c2C#N)c2ccccc2n1 | 44 | 4 | 0.6 | 0.2 | 0 | 85*
Cc1ccc(C(C)C)c(OCCN2C(=O)NC(C)(C)C2=O)c1 | 77* | . | 0.2 | 0.6 | -4 | 43
CCOC(=O)c1c(NC(=O)CN2CCOCC2)sc2c1CCCC2 | 99* | -33 | 0 | 0 | . | 100*
O=C(CC(SCc1ccco1)c1ccc(O)cc1)c1cccs1 (stereo not drawn) | 79* | 18 | 0.2 | 0 | -11 | 98*
CC(C)OC(=S)N/C(=N\S(=O)(=O)c1ccccc1)c1ccccc1 | 32 | -48 | 0.7 | 0.4 | 13 | 61*
Cc1ccc(NC(=O)CSc2nnc(-c3ccncc3)n2N)cc1C | 29 | . | 0.7 | 0.5 | -9 | 53*
O=C(CSc1nc(-c2ccccc2)c(-c2ccccc2)o1)Nc1nncs1 | -14 | -12 | 1.1 | 0.6 | 12 | 44
COc1ccccc1OCc1nc2ccccc2[nH]1 | 74* | -7 | 0.3 | 0.7 | 1 | 26
SMILES | CYP2C19 inh | E-sel TNF inh | CYP2C19 activ | CYP2C9 activ | cytoskel mod | CYP2C9 inhib
CCOC(=O)C1CCCN(S(=O)(=O)c2cc(OCC(N)=O)c(C)cc2Cl)C1 (stereo not drawn) | 91* | -18 | 0.1 | 1.2 | -6 | -18
Cc1onc(-c2c(F)cccc2Cl)c1C(=O)Nc1nnc(-c2ccccc2)s1 | -18 | 12 | 1.2 | 1.1 | 15 | -15
O=C(NCC1COc2ccccc2O1)C1CCN(S(=O)(=O)c2cccc3nsnc23)CC1 (stereo not drawn) | 59* | . | 0.4 | 1.7 | -8 | -66
O=C(NCc1cccc(CNC(=O)c2ccco2)c1)c1ccco1 | 4 | -3 | 1 | 1.1 | -6 | -6
CCOc1ccc(NC(=O)Cn2nnc(-c3ccccc3NC(=O)c3cccs3)n2)cc1 | 19 | 18 | 0.8 | 0.5 | 5 | 50*
CC(C)(C)NC(=O)CN(Cc1cccs1)C(=O)CCC(=O)Nc1nccs1 | 9 | -1 | 0.9 | 0.8 | -2 | 15
COc1ccc(S(=O)(=O)Nc2ccc(S(=O)(=O)N3CCCC3)cc2)cc1 | 54* | 8 | 0.5 | 0.1 | 41 | 89*
COc1ccc(N/C(C)=C2/C(=O)C(=O)N(CCO)C2c2ccc(Br)cc2)cc1 (stereo not drawn) | 60* | . | 0.4 | 0.5 | -7 | 52*
COCCn1c(SCC(=O)Nc2ccc(S(=O)(=O)N3CCOCC3)cc2)nc2ccccc21 | 16 | . | 0.8 | 0.3 | 15 | 66*
O=C(CSc1nnnn1C1CCCC1)Nc1ccc2c(c1)OCO2 | 39 | -2 | 0.6 | 0.5 | -25 | 55*
COc1ccccc1CNC(=O)c1ccccc1NS(C)(=O)=O | 33 | 1 | 0.7 | 0.3 | 4 | 75*
Cc1cc(C)c2cc3c(ccn3C3OC[C@H](O)[C@H](O)[C@H]3O)cc2n1 (stereo partly drawn) | -5 | -30 | 1 | 1.2 | -21 | -16
CC1(C)Cc2c(c(N3CCOCC3)nc3sc(C#N)c(N)c23)CS1 | -13 | -6 | 1.1 | 1 | -12 | -2
Cc1ccc(NC(=O)CCNS(=O)(=O)c2cccc3nonc23)cc1Cl | . | 9 | . | . | . | .
O=C(Cc1ccccc1)Nc1cccc(N2CCCC2)c1 | 26 | 3 | 0.7 | 0.2 | 14 | 77*
Cc1nc(N2CCN(Cc3ccccc3)CC2)[nH]c(=O)c1C | -10 | . | 1.1 | 1 | -65 | -2
COc1ccc(NC(=O)C2CCCN(S(=O)(=O)c3c(C)n[nH]c3C)C2)cc1 (stereo not drawn) | 18 | . | 0.8 | 0.8 | 3 | 22
COC(=O)Cc1cc(=O)n2[nH]c(C)nc2n1 | -20 | 14 | 1.2 | 1.2 | . | -23
Cc1ccc(N2CCN(c3ccc(C)cc3)C2c2ccncc2)cc1 | 88* | 4 | 0.1 | 0.3 | -19 | 71*
O=c1[nH]c2cc3c(cc2cc1C(c1nnnn1Cc1ccccc1)N1CCCCCC1)OCCO3 (stereo not drawn) | 14 | -10 | 0.9 | 0.8 | . | 18
CCC(C)(C)n1nnnc1CN1CCC(NC(=O)c2ccccc2C)CC1 | . | -27 | . | . | 18 | .
O=C(NC(NC(=S)Nc1cc(Cl)ccc1Cl)C(Cl)(Cl)Cl)c1ccco1 (stereo not drawn) | 81* | -3 | 0.2 | 0 | 12 | 97*
C=CCn1c(SCC(=O)NC2CCS(=O)(=O)C2)nc2sc(CC)cc2c1=O (stereo not drawn) | 5 | 6 | 0.9 | 0.6 | -2 | 42
COc1ccc(NS(=O)(=O)c2cc(C)ccc2NC(=O)c2cc(C)oc2C)cc1 | 71* | 2 | 0.3 | 0.8 | -59 | 24
